Data reported in PubChem BioAssay (NCATS).
Values joined by “and” are separate entries in the source; they are usually repeats but may differ in a detail not shown here. Equal values may be shown once. Results filed as inconclusive are left out. Entries that show only a call come without a potency. The source holds several records for some structures; these can differ, active in one and inactive in another. Active and inactive are the calls of the source. Calls follow the shape of the dose curve; as a rule, active = well fitted curve in the direction sought with a large enough effect; inconclusive = small, poorly fitted or top-dose-only effect, or another doubt; inactive = no such curve, though single readings can be large; an effect the other way counts as inactive or inconclusive.

How the values were obtained:
[1] = test system: TAB109; test: qHTS profiling for inhibitors of Plasmodium falciparum proliferation (AID 504749); also: nearly all actives have a fitted effect of over 60% in size; conditions: P. falciparum in erythrocytes, SYBR Green DNA, 72 h; series mostly up to 28.7 µM
In short: (§1)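 Three-day growth assay of blood-stage parasites in erythrocytes (0.3% parasitemia, 2.5% hematocrit) at 37 C, 5% CO2, quantified by SYBR Green DNA staining after overnight detergent lysis.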

[2] = test system: TAB113; test: as above; conditions: P. falciparum in erythrocytes, SYBR Green DNA, 72 h; series mostly up to 28.7 µM
In short: as §1

[3] = test system: TAB165; test: as above; conditions: P. falciparum in erythrocytes, SYBR Green DNA, 72 h; series mostly up to 28.7 µM
In short: as §1

[4] = test system: W2; test: as above; conditions: P. falciparum in erythrocytes, SYBR Green DNA, 72 h; series mostly up to 28.7 µM
In short: as §1

[5] = test system: CRL-7250; test: Cytotoxic Profiling of Annotated Libraries Using Quantitative High-Throughput Screening (AID 1296008); conditions: Five cell lines viability, CellTiter-Glo ATP luminescence, 48-72 h; max response: stronger effect = lower value; also: nearly all actives have a fitted effect of over 60% in size
In short: (§2)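 Cytotoxicity was measured as CellTiter-Glo ATP luminescence, read after 10 min at room temperature. Compound treatment of the cells lasted 48 or 72 hr at 37 degrees Celsius in a qHTS format.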

[6] = test system: HEK293; test: as above; conditions: Five cell lines viability, CellTiter-Glo ATP luminescence, 48-72 h; max response: stronger effect = lower value
In short: as §2

[7] = test system: HaCat; test: as above; conditions: Five cell lines viability, CellTiter-Glo ATP luminescence, 48-72 h; max response: stronger effect = lower value
In short: as §2

[8] = test system: KB-3-1; test: as above; conditions: Five cell lines viability, CellTiter-Glo ATP luminescence, 48-72 h; max response: stronger effect = lower value
In short: as §2

[9] = test system: NIH3T3; test: as above; conditions: Five cell lines viability, CellTiter-Glo ATP luminescence, 48-72 h; max response: stronger effect = lower value
In short: as §2

[10] = test system: CRL-7250; test: qHTS assay to identify novel small-molecules to repurpose for Merkel cell carcinoma treatment (AID 1296009); conditions: MCC and control cell lines, CellTiter-Glo viability, 72 h; series mostly up to 44.8 µM; also: nearly all actives have a fitted effect of over 60% in size
In short: (§3)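 After compound transfer in DMSO, plates were kept 72 hr at 37 degree celsius. Luminescent ATP signal from CellTiter-Glo served as viability measure, normalized against DMSO and no-cell controls.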

[11] = test system: HACAT; test: as above; conditions: MCC and control cell lines, CellTiter-Glo viability, 72 h; at 44.8 µM (top of the series) unless noted
In short: as §3

[12] = test system: MCC-13; test: as above; conditions: MCC and control cell lines, CellTiter-Glo viability, 72 h; series mostly up to 46 µM
In short: as §3

[13] = test system: MCC-26; test: as above; conditions: MCC and control cell lines, CellTiter-Glo viability, 72 h; series mostly up to 46 µM
In short: as §3

[14] = test system: MKL-1; test: as above; conditions: MCC and control cell lines, CellTiter-Glo viability, 72 h; series mostly up to 46 µM
In short: as §3

[15] = test system: MKL-2; test: as above; conditions: MCC and control cell lines, CellTiter-Glo viability, 72 h; series mostly up to 46 µM
In short: as §3

[16] = test system: NIH3T3; test: as above; conditions: MCC and control cell lines, CellTiter-Glo viability, 72 h; at 44.8 µM (top of the series) unless noted
In short: as §3

[17] = test system: UISO; test: as above; conditions: MCC and control cell lines, CellTiter-Glo viability, 72 h; series mostly up to 46 µM
In short: as §3

[18] = test system: WaGa; test: as above; conditions: MCC and control cell lines, CellTiter-Glo viability, 72 h; series mostly up to 46 µM
In short: as §3

[19] = test system: C33A; test: Primary qHTS to identify gynecologic anti-cancer compounds using libraries of approved drugs and bioactive compounds (AID 1345084); conditions: Gynecologic cancer cell panel viability, ATPlite luminescence, 48 h; series mostly up to 57.5 µM; also: nearly all actives have a fitted effect of over 55% in size
In short: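 ATP-based viability (ATPlite), 1,000 cells/well, 16 h pre-incubation, 48 h compound at 37 C, 5% CO2, 15 min RT before read.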

[20] = test system: HEK293T; test: qHTS assay to identify novel small-molecules to repurpose for Merkel cell carcinoma treatment (AID 1296009); conditions: MCC and control cell lines, CellTiter-Glo viability, 72 h; at 44.8 µM (top of the series); also: nearly all actives have a fitted effect of over 60% in size
In short: as §3
Potency is read from the fitted curve at half-maximal effect.

With `COc1ccc(C(=O)c2c(C)n(CCN3CCOCC3)c3ccccc23)cc1` the Potency [1] was “inactive”, the Potency [2] was “inactive” and the Potency [3] was “inactive”. For the same compound, the Potency [4] was “inactive”, the max response [5] was -23.7% (inactive) and the outcome [5] was “inactive”. The max response [6] was -9.73% (inactive), the max response [7] was -26.9% (inactive) and the outcome [7] was “inactive”. The max response [8] was 5.69% (inactive) and 21.2% (inactive), the max response [9] was -11.5% (inactive) and the outcome [9] was “inactive”. For the same compound, the outcome [10] was “inactive”, the outcome [11] was “inactive” and the Potency [12] was “inactive”. The Potency [13] was “inactive”, the Potency [14] was “inactive” and the Potency [15] was “inactive”. For the same compound, the outcome [16] was “inactive”, the Potency [17] was “inactive” and the Potency [18] was “inactive”. The Potency [19] was “inactive”.
With `COc1ccc(Cc2nccc3cc(OC)c(OC)cc23)cc1OC` the Potency [5] was 5.31 µM (active), the max response [5] was 2.23% (inactive) and the max response [7] was -4.38% (inactive) and -16.7% (inactive). For the same compound, the max response [8] was -20.5% (inactive) and -0.283% (inactive), the max response [9] was -6.53% (inactive) and the Potency [12] was “inactive”. The Potency [14] was “inactive”, the Potency [15] was “inactive” and the Potency [17] was “inactive”. For the same compound, the Potency [18] was “inactive”.
With `O=c1oc2ccccc2c(O)c1C(CC(O)c1ccc(-c2ccc(Br)cc2)cc1)c1ccccc1` (centres undefined) the max response [5] was 0.6% (inactive), the outcome [6] was “inactive” and the max response [7] was 4.03% (inactive). For the same compound, the max response [8] was 0.095% (inactive), the max response [9] was 0.0262% (inactive) and the outcome [20] was “inactive”. The Potency [12] was “inactive”, the Potency [13] was “inactive” and the Potency [14] was “inactive”. For the same compound, the Potency [15] was “inactive”, the Potency [17] was “inactive” and the Potency [18] was “inactive”. The Potency [19] was “inactive”.
`CC[C@@H](CO)NC(=O)[C@@H]1C=C2c3cccc4c3c(cn4C)C[C@H]2N(C)C1` was tested, and the max response [5] was 4.07% (inactive), the outcome [7] was “inactive” and the max response [8] was -9.77% (inactive). For the same compound, the max response [9] was 2.49% (inactive), the outcome [11] was “inactive” and the Potency [12] was “inactive”. For the same compound, the Potency [13] was “inactive”, the Potency [14] was 21.1 µM (active) and the Potency [19] was “inactive”.
For `CN(C)CCc1ccc(O)cc1`, the Potency [1] was “inactive”, the Potency [2] was “inactive” and the Potency [3] was “inactive”. For the same compound, the Potency [4] was “inactive”, the max response [5] was -1.07% (inactive) and -0.797% (inactive) and the max response [7] was 3.93% (inactive). For the same compound, the outcome [7] was “inactive”, the max response [8] was -1.4% (inactive) and 4.63% (inactive) and the max response [9] was -1.51% (inactive) and -2.46% (inactive). The outcome [11] was “inactive”, the outcome [20] was “inactive” and the Potency [12] was “inactive”. The Potency [13] was “inactive”, the Potency [14] was “inactive” and the Potency [15] was “inactive”. The Potency [17] was “inactive”, the Potency [18] was “inactive” and the Potency [19] was “inactive”.
In the case of `CC(C)NCC(O)c1ccccc1Cl` (centres undefined), the Potency [1] is reported as 4.47 µM (active), the Potency [2] is reported as 12.6 µM (active) and the Potency [4] is reported as 3.38 µM (active). The outcome [5] was “inactive”, the max response [7] was -6.64% (inactive) and the max response [8] was -12% (inactive). For the same compound, the max response [9] was -1.73% (inactive), the outcome [10] was “inactive” and the outcome [20] was “inactive”. The Potency [12] was “inactive”, the Potency [13] was “inactive” and the Potency [14] was “inactive”. The Potency [15] was “inactive”, the Potency [17] was “inactive” and the Potency [18] was “inactive”. For the same compound, the Potency [19] was “inactive”.
For `Cc1sc2c(c1C)C(c1ccc(Cl)cc1)=N[C@@H](CC(=O)OC(C)(C)C)c1nnc(C)n1-2`, the Potency [5] was 0.372 µM (active), the Potency [6] was 0.526 µM (active) and the Potency [14] was 5.9 µM (active). For the same compound, the Potency [15] was 264 nM (active) and the Potency [18] was 2.35 µM (active).
With `FC(F)(F)c1cccc(C2=CCN(CCc3ccc4ccccc4c3)CC2)c1` the Potency [2] was “inactive”, the Potency [3] was “inactive” and the Potency [4] was “inactive”. The max response [5] was -12.8% (inactive), the outcome [7] was “inactive” and the max response [8] was -4.6% (inactive). For the same compound, the outcome [9] was “inactive”, the outcome [11] was “inactive” and the outcome [20] was “inactive”. For the same compound, the Potency [12] was “inactive”, the Potency [13] was “inactive” and the Potency [14] was “inactive”. The Potency [15] was “inactive”, the outcome [16] was “inactive” and the Potency [17] was “inactive”. For the same compound, the Potency [18] was “inactive” and the Potency [19] was “inactive”.
`N[C@@H](Cc1ccc(N(CCCl)CCCl)cc1)C(=O)O` was tested, and the Potency [3] was 11.2 µM (active), the Potency [4] was 6.75 µM (active) and the max response [5] was -7.43% (inactive). The Potency [6] was 20.9 µM (active), the max response [7] was -1% (inactive) and the max response [8] was -3.99% (inactive) and -10.4% (inactive). The Potency [13] was “inactive”, the Potency [14] was 2.66 µM (active) and 2.96 µM (active) and the Potency [15] was 1.33 µM (active) and 469 nM (active). For the same compound, the Potency [17] was 13.3 µM (active) and 13.2 µM (active), the Potency [18] was 4.22 µM (active) and 5.26 µM (active) and the Potency [19] was “inactive”.
In the case of `Oc1cc(Cl)ccc1Oc1ccc(Cl)cc1Cl`, the Potency [1] is reported as 10 µM (active), the Potency [2] is reported as 4.47 µM (active) and the Potency [3] is reported as 3.55 µM (active). For the same compound, the Potency [4] was 3.38 µM (active), the Potency [5] was 39.4 µM (active) and the Potency [6] was 22.1 µM (active). For the same compound, the max response [8] was 3.49% (inactive), the Potency [12] was 44.2 µM (active) and inactive and the Potency [13] was “inactive”. For the same compound, the Potency [15] was 24800 nM (active), the Potency [17] was 44.2 µM (active) and the Potency [18] was 55.6 µM (active). For the same compound, the Potency [19] was 28.2 µM (active) and inactive.
With `CCCC(C)(COC(N)=O)COC(=O)NC(C)C` (centres undefined) the Potency [1] was “inactive”, the Potency [2] was “inactive” and the Potency [3] was “inactive”. For the same compound, the Potency [4] was “inactive”, the outcome [5] was “inactive” and the max response [7] was -8.86% (inactive) and 1.84% (inactive). For the same compound, the max response [8] was -16.5% (inactive), the outcome [8] was “inactive” and the max response [9] was -10.4% (inactive). The outcome [9] was “inactive”, the outcome [10] was “inactive” and the outcome [20] was “inactive”. For the same compound, the Potency [12] was “inactive”, the Potency [13] was “inactive” and the Potency [14] was “inactive”. The Potency [15] was “inactive”, the outcome [16] was “inactive” and the Potency [17] was “inactive”. The Potency [18] was “inactive” and the Potency [19] was “inactive”.
For `CC[N+](CC)(CC)CC`, the Potency [1] was “inactive”, the Potency [2] was “inactive” and the Potency [3] was “inactive”. For the same compound, the Potency [4] was “inactive”, the outcome [5] was “inactive” and the max response [7] was -5.59% (inactive). The max response [8] was -7.23% (inactive), the outcome [9] was “inactive” and the outcome [10] was “inactive”. For the same compound, the Potency [12] was “inactive”, the Potency [13] was “inactive” and the Potency [14] was “inactive”. For the same compound, the Potency [15] was “inactive”, the outcome [16] was “inactive” and the Potency [17] was “inactive”. The Potency [18] was “inactive” and the Potency [19] was “inactive”.
For `CC(C)=CCOc1c2occc2cc2ccc(=O)oc12`, the max response [5] was -11.3% (inactive), the outcome [7] was “inactive” and the max response [8] was -18.5% (inactive). For the same compound, the max response [9] was -0.907% (inactive), the outcome [11] was “inactive” and the Potency [12] was “inactive”. For the same compound, the Potency [13] was “inactive”, the Potency [14] was “inactive” and the Potency [15] was “inactive”. For the same compound, the Potency [17] was “inactive”, the Potency [18] was “inactive” and the Potency [19] was “inactive”.
For `CCC(COC(=O)c1cc(OC)c(OC)c(OC)c1)(c1ccccc1)N(C)C` (centres undefined), the Potency [1] was “inactive”, the Potency [2] was “inactive” and the Potency [4] was 6.75 µM (active). The max response [5] was -3.97% (inactive), the outcome [7] was “inactive” and the max response [8] was 3.84% (inactive). For the same compound, the outcome [9] was “inactive”, the outcome [11] was “inactive” and the Potency [12] was “inactive”. The Potency [14] was “inactive”, the Potency [15] was “inactive” and the outcome [16] was “inactive”. For the same compound, the Potency [17] was “inactive”, the Potency [18] was “inactive” and the Potency [19] was “inactive”.
